This passage reports PBM binding z-score results from the supplement of paper PMC6555819.

The subject of the test is VDR:RXRa (NR concentration 270 nM, RXRa partner concentration 90 nM). The test can be described thus: PBM binding z-score (relative to random genomic background probes); higher = stronger binding; sequences stand for … in GC…GCGATTGACAGCGTAGAATGAAGG
Here is the method:
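Protein-binding microarray (Agilent 4x180K custom design, double-stranded 60-nt probes: 5' GC cap, 34-nt variable region, 24-nt constant primer region; full probe sequence given). Purified or IVT nuclear receptor:RXRα heterodimers (3:1 NR:RXRα, mostly 270:90 nM) or homodimers were incubated for 1 h in PBS with 2% milk and no ligand, then detected with Alexa488 antibodies. Fluorescence from o1-orientation probes (~5 replicates averaged) was converted to z-scores against 500 random hg19 background probes. Variable regions are seed direct-repeat (DR0–DR5) sites, all their single-nucleotide variants and half-site ablations.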
AATACAGGGTCACTAGGGCAGAGTAGGTACGAAT: the PBM binding z-score came to 4.5. For the sequence ATAAGTAGGTTAGCTGGGGTCATTCAGACTAGGC, the PBM binding z-score was 5.98.

Consider CGTCCAAGGTCATAGGATGTCAGTGAAGACAGAT, for which the PBM binding z-score turned out to be 4.77. The figure for AGAAGGAGGGCAATGAGTTGATAGCACGGGTGGC is 4.93; for TCATATAGGAAAAGGTGAAAGTCGAACGATATGA it is 0.862; for GCAGACAGGTGGAACGCAGGTAACTCAGGGTGGC it is -0.675. The figure for GCTAGCAGGCCATTTGCGTCACTCAATGACGGGC is -0.801; for TCATATAGGTAACTGCTAGGTGAAAGTCCGATCT it is 0.632.

The sequence TCGAGTAGGTTACCAATGGGGCCTTCAGCTTTCT came in with a PBM binding z-score of -0.371. The figure for CCTTACGGGTCACGAGGTTATAGCGCGACGAGCG is 4.99; for TAGCCTATGTCATTCAGGGGCCAGTATAGAAAGC it is -0.286. The sequence TGAAAGAGGTTATAAGATCAGGGAACGTTGCAAA had a PBM binding z-score of 0.894. Under TCTGCTAGGTCAACGATGGTCAACTAATCTGCTA stands 2.27; under CCTTACGGCTCACTCCAGGTTATAGCATCGGAGT, 0.016. TAGCCTAGGTGATGCGGGCCAGTATAGTGTCGGC returned a PBM binding z-score of -0.796.

With ATATGTAGGTTACATCCGGATCATTCAGGCTATG, the PBM binding z-score was 0.945. The sequence GCTAGATGGTCAGTAAAAGGTCACACACCGGTCG gave a PBM binding z-score of 3.91. In turn, TAGCCTAGGTCAGATTGGGCCAGTATACGCTATA registered a PBM binding z-score of 0.524. TCTTGCAGATCAACAGGAGGTTAAGAAAGATCGA came in with a PBM binding z-score of 0.489. Under CGTCCAAGGTCGAGGTCAGTGAAAGAGACTCGAA stands 3.73. In turn, TCTGGTAGATCAATAGAGGTTAAGAAAGTGCGCT registered a PBM binding z-score of 1.87. Under TCATGTAGATCAAGCAGGTTAAGAAAGCCTGAGT stands 0.938; under GATGCAGGGTCAGCTAGAGGCCAGAGTATGGAAA, 3.11; under CCTTACGGGTCACGAGGTTATAGCTCGACGAGCG, 5.07. Regarding ATATGTAGGTTACATCCGGGTCATACAGGCTATG, the PBM binding z-score was determined as 4.02. Under CGTCCAGGGTCATAGGAGGTCAGTGAAGACAGAT stands 6.65; under CGTCCAAGGTCAGAGAGGTCAGCGAATGCCGAGT, 7.48; under CGTCCAAGGTCATTGCTAGGTCAGTGAAAGCATT, 5.53. Under TAGCCTAGGTGATTCAGGGGCCAGTATAGAAAGC stands -0.381. The figure for TCTAGCAGGCCAGAGGGTCACTCATGAGGTACGG is 1.4; for TCTATTAGTTGATTAGGGCTACCGAAACAGCGGA it is 0.473; for TCTAGTTGGTCACGGCGGTCACACACGACGGGTA it is 1.82. Sequence TAGCCTAGGTCACGCGGGCCAGTATAGTGTCGGC yielded a PBM binding z-score of 3.35. Under TGTTGTAGATCAAAGGTTAAGAAAGCCGAAGCCT stands 1.44; under CGTCCAAGGTCAGAGAGGTCAGTGCATGCCGAGT, 7.42. The figure for TAGCCTAGGTCAATCAGGGGCCAGTATAGAAAGC is 2.32; for GGAACGACGGCAAAGTTGATAGCATCTGTCGACG it is -0.538; for TCTAGTTGGTCAAAGGTCACACAATCGAAATGCG it is 5.52. Under CGCCCAAGGTCAGAGAGGTCAGTGAATGCCGAGT stands 7.36. On to ATATGTAAGTTAAGGGTCATTCAGGTTGGTTCGC, for which the PBM binding z-score was 5.46.
